# RN4220 kill: growth inhibition of S. aureus RN4220, primary screen, OD600; AID 1259311, 2017; actives 0.33% (n = 330,000); 16 h; inhibition, % (concentration not given with the values); in the data active = inhibition above about 85%;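 note: plate controls were untreated cells for no effect and reference antibiotic for full effect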
# BJeLR viability: MLPCN primary cell-based screen for lethality selective to Ras in HRASV12 cells | AID 1554, 2009 | actives 0.17% (n = 300,000) | BJeLR (HRASV12) viability, CellTiter-Glo ATP luminescence, 48 h | inhibition, % (no concentration beside the values); in the data active = inhibition above about 50%
# Sa ugtP lethal: growth inhibition of ugtP-null S. aureus, primary screen, RN4220 ugtP deletion, OD600; actives 0.54% (n = 330,000); growth inhibition, % (no concentration beside the values); 16 h; AID 1259309, 2017; in the data active = growth inhibition above about 68%;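 note: plate controls were untreated wells for no effect and antibiotic for full effect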
# PfHsp40 rescue: rescue of yeast from PfHsp40 toxicity, primary screen, S. cerevisiae, ATP luminescence. actives 0.68% (n = 340,000). S. cerevisiae expressing PfHsp40, growth rescue. AID 504582, 2011. growth rescue, % at 12.5 µM; in the data active = growth rescue above about 28%, passing the limit was not always enough;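 note: yeast W303a lacking pdr1 and pdr3 grown in galactose medium; growth measured after three days at 30 °C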
# 3CLpro inhibitor: SARS-CoV 3CLpro protease inhibitors, primary screen, biochemical, quenched FRET | AID 1706, 2009 | inhibition, % at 6 µM | actives 0.14% (n = 290,000) | recombinant SARS-CoV 3CLpro, quenched FRET peptide cleavage | Replicase polyprotein 1ab (Severe acute respiratory syndrome coronavirus), P0C6X7; in the data active = inhibition above about 12%
# Active calls of the source: *; ? = inconclusive; . = not tested or not shown; ! = not confirmed by another sample. An excerpt weighted towards active compounds, which were near 1.3% of everything screened.
SMILES,RN4220 kill,BJeLR viability,Sa ugtP lethal,PfHsp40 rescue,3CLpro inhibitor
Cc1c(CC(=O)N[C@@H](C)C(=O)O)c(=O)oc2c(C)c3occ(-c4ccccc4)c3cc12,94*,-5,100*,0,3
CCCC1CCC(c2ccc(C(=O)NN)cc2)CC1 (stereo unspecified),-12,8,98*,2,-3
COc1ccc(/C=N/NS(=O)(=O)c2ccc(F)cc2)cc1CN1CCSCC1,.,-4,.,0,-1
O=Cc1c(C(=O)O)n(Cc2ccc(Cl)cc2)c2ccccc12,7,-9,1,-1,4
Cc1c(CCOC(=O)CC23CC4CC(CC(C4)C2)C3)sc[n+]1Cc1ccccc1,87,7,100*,3,1
C[C@H]1C[C@H]2[C@@H]3CCC4=CC(=O)C=C[C@]4(C)[C@@]3(F)[C@@H](O)C[C@]2(C)[C@@]1(O)C(=O)CO,.,-2,.,-1,.
CCCCCn1c(=O)c(C(=O)Nc2ccccn2)c(O)c2ccccc21,100*,-15,100*,1,2
CSc1nc2c(c(=O)[nH]1)C(c1ccc(C(F)(F)F)cc1)CC(=O)N2 (stereo unspecified),4,2,-3,0,5
Fc1ccc(CSc2ncnc3sc4c(c23)CCCC4)cc1,8,13,83*,0,0
COc1cccc(C(NC(C)=O)c2ccc3cccnc3c2O)c1 (stereo unspecified),.,22,.,?,-2
CN1CCN(C(c2ccccn2)c2cc(Cl)c3cccnc3c2O)CC1 (stereo unspecified),7,1,-4,401*,3
COC(=O)C1=C(C)N(c2ccc(C)c(C)c2)/C(=C/c2ccc(O)cc2)C1=O,93*,-6,91*,-1,1
COC(=O)c1ccc(-c2ccco2)n1Cc1ccccc1Cl,-1,7,85*,1,-6
O=C(Cn1cc(C(=O)C(F)(F)F)c2ccccc21)N1CCOCC1,5,-4,6,48*,4
CCCN(CCC)C(=S)NC1CC2C=CC1C2 (stereo unspecified),1,1,8,-1,3
Cc1cccc(N(C(=O)CNC(=O)c2ccco2)C(C(=O)NC2CCCCC2)c2cccnc2)c1 (stereo unspecified),4,-7,12,1,2
CCCn1c(C(=O)OC)cc2c1ccn2-c1ccc(F)cc1,15,-1,97*,2,1
Cn1nc([N+](=O)[O-])nc1Sc1nnc(-c2ccccc2)o1,2,56*,11,0,-1
O=C1NC(=S)N/C1=C/c1cccc([N+](=O)[O-])c1,6,-6,5,61*,-4
O=S(=O)(c1cccc(F)c1)N1CCN(c2ncnc3scc(-c4ccc(F)cc4)c23)CC1,97*,-4,99*,-1,.
N#Cc1c(C(F)(F)F)cc(-c2cccs2)nc1SCc1cccnc1,-1,4,29,-1,0
O=C1C(=C(c2ccccc2)c2ccccc2)Nc2ccccc21,5,-3,8,78*,5
O=C(Nc1nc(-c2ccccn2)cs1)c1ccc(Br)s1,54,5,34,255*,3
COC(=O)c1cc(NC(=O)CN(c2ccccc2OC)S(=O)(=O)c2ccccc2)ccc1Cl,-19,4,-9,4,13*
COc1ccc(C(=O)NC(=S)NNC(=O)c2ccncc2)cc1Br,34,.,6,5,.
SMILES,RN4220 kill,BJeLR viability,Sa ugtP lethal,PfHsp40 rescue,3CLpro inhibitor
C/C=C(\C)C(=O)Nc1cccc(C2=NOC3(C2)C[C@@H](C(N)=O)N(C(=O)c2ccccc2C(=O)c2ccccc2)C3)c1 (stereo partly specified),.,-14,.,51*,.
CCOC(=O)C1CCN(C(=O)c2ccc3c(c2)NC(=O)/C(=C/c2ccccc2)S3)CC1,5,4,-2,3,6
Cc1ccc2c(c1)N(CCC(=O)NCc1ccco1)C(=O)CO2,6,-1,8,0,1
CCCC1COC(Cn2cncn2)(c2ccc(C)cc2)O1 (stereo unspecified),1,4,2,132*,1
CN1CCCN(c2ncnc3scc(-c4ccc(F)cc4)c23)CC1,2,6,0,0,-1
O=C1c2ccccc2C(=O)c2cc(N3CCCCC3)ccc21,7,.,1,1,.
Cc1cc(C)c(N2C(=O)CCCC2=O)c(Cl)c1,-2,7,-4,-1,0
COc1ccccc1CCC(=O)Nc1cccc(S(=O)(=O)N2CCOCC2)c1,.,4,.,-1,0
Nc1nc(F)nc2c1ncn2[C@@H]1O[C@H](CO)[C@@H](O)[C@@H]1O,.,11,.,-1,0
CNC[C@@H](Cc1ccccc1)NC[C@@H](CC1CCCCC1)NCCCc1ccccc1,.,92*,.,1,3
CCOC(=O)c1cnc(-n2nc(C)cc2C)nc1NC1CCCCC1,13,-13,-8,92*,5
O=C(O)CCc1ccc(-c2ccc(Br)cc2)n1-c1cccc(O)c1,35,5,85*,2,3
Cc1ccc(S(=O)(=O)Nc2nc3ccc(N)cc3s2)cc1,9,-3,84*,-1,0
Cc1cccc(Nc2nc(N)nc(CCl)n2)c1C,.,56*,.,.,2
CN1CCN(C(=S)c2ccc(-c3cccc(Cl)c3Cl)o2)CC1,2,-2,15,3,2
CC(C)[C@@H]1CC[C@@H](C)C[C@H]1OC(=O)C[n+]1cc(-c2ccc(Cl)cc2)n2c1CCCCC2,101*,3,100*,1,2
COc1ccccc1/C=C/C=NNC(=O)c1ccc(=O)n(C)c1,0,.,0,.,.
Cc1ccc2cc(CN(Cc3cccs3)Cc3nnnn3CC3CCCO3)c(=O)[nH]c2c1 (stereo unspecified),4,1,1,0,-1
Cc1nnsc1C(=O)N/N=C/c1ccccc1,.,-6,.,-1,8
Cc1ccc(S(=O)(=O)N(C(=O)c2ccncc2)c2ccc(OC(=O)c3ccncc3)cc2)cc1,7,-14,2,372*,2
COc1ccc(/C=N/Nc2nc(-c3cccc(S(=O)(=O)N4CCCC4)c3)cs2)c(OC)c1,.,-10,.,0,2
COc1ccc(CNC(=S)NC2CCCC2)cc1,2,10,9,0,7
Cc1ccc(SC/C(O)=C(\C#N)c2nc3ccccc3s2)cc1,.,-3,.,0,3
CCSc1nc(C2CC2)cc(-c2cccs2)c1C#N,8,-6,93*,2,-2
COc1cccc(N2CCN(C(=O)c3ccc(CS(=O)c4ccc(C)cc4)o3)CC2)c1 (stereo unspecified),.,52*,.,2,-5
CC[n+]1c(/C=C/c2ccc(N(C)C)cc2)ccc2ccccc21,98*,35,96*,19,-1

# Source: PubChem
